Measurements reported in PubChem BioAssay AID2761 (The Scripps Research Institute Molecular Screening Center, 2010).
The other results are listed elsewhere or left out. Values without a mark were called inactive. Calls of active or inactive are those of the source. No stated cut-off is given here; in the data, active means inhibition above about 38%; inactive means the rest.

Biological target: Serine protease Rv3671c (Mycobacterium tuberculosis (strain ATCC 25618 / H37Rv)) (UniProt P9WHR9)
Experiment: Rv3671c serine protease inhibitors, retest, confirmation, biochemical, fluorescence polarization, M. tuberculosis H37Rv (AID 2761)
Conditions: at 5.96 µM; active compounds read high

Chain of Serine protease Rv3671c (Mycobacterium tuberculosis (strain ATCC 25618 / H37Rv)) (P9WHR9 whole entry, looked up): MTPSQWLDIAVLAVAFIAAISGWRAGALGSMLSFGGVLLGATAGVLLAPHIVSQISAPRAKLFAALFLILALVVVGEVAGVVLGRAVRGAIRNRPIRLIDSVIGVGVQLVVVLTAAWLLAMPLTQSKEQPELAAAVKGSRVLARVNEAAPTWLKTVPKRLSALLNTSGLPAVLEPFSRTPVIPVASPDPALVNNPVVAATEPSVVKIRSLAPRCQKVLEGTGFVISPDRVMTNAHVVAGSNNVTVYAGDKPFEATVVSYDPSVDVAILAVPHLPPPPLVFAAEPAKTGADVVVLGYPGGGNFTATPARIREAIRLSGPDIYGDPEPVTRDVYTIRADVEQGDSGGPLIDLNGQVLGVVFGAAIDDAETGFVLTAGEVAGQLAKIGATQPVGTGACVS

SMILES | inhibition
c1ccc2[nH]c(-c3nc4ccccc4[nH]3)nc2c1 | 66.6% (active)
COCCOC(=O)c1sc(=S)n(CCOC)c1N | 28.9%
